HCMV inh: blocks human cytomegalovirus replication | HFF cells, HCMV-luciferase reporter, 72 h; stronger effect = lower value | activity change, negative = inhibition, % at 57.5 µM | 4.5% of 410,000 active | AID 1259415; in the data active = activity change below about -60%; inconclusive = no clear call, values can overlap the other calls; inactive = above about -39%
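Human foreskin fibroblasts infected with luciferase-reporter HCMV at MOI 1 PFU/cell, compounds at two doses. Luciferase measured 72 h post infection; normalized to buffer-only basal and Salinomycin (10uM) controls.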
HCV inh: inhibitors of hepatitis C virus infection; AID 651820; Potency, µM (top dose mostly 41.8 µM), usual class: inhibitors; 3.4% of 340,000 active; Huh7.5.1 HCVcc-Cre infection, luciferase reporter, 44 h
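Cells (1,000/well) were plated 4 h before compound, then infected with HCVcc-Cre virus (~0.5 moi). After 44 h further culture, infection was read as luciferase luminescence following a 15 min substrate incubation at room temperature.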
Pf growth 48h: inhibits P. falciparum growth in the first generation, 48 h; P. falciparum luciferase growth in erythrocytes, 48 h; Potency, µM (series often up to 28.7 µM), most hits filed as inhibitors; 5.9% of 310,000 active
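Luciferase-expressing P. falciparum in infected erythrocytes (2% hematocrit, 0.1% parasitemia final) in RPMI 1640/0.5% Albumax were exposed to compound for 48 hours at 37 C, 5% CO2; growth read as luminescence.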
Pf growth 96h: P. falciparum growth inhibition at 96 hours | Potency, µM (series often up to 28.7 µM), actives largely listed as inhibitors | P. falciparum luciferase reporter growth, 96 h | 6.9% of 320,000 active
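Plates of compound plus infected erythrocytes (2% hematocrit, 0.05% parasitemia final) incubate 96 hours, 37 C, 5% CO2. Detection reagent added; reduced luminescence from the parasites' luciferase reporter flags inhibition.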
Numbers stand for hits; – = inactive; ? = inconclusive; · = no result given; [ ] = dose if it differs, or a comment. Only some compounds are listed: those with a hit (about 13% of all), similar ones and a draw of the others. Unless noted, calls come from the whole dose curve; as a rule, active = well fitted inhibition curve with a large enough effect; inconclusive = small, poorly fitted or top-dose-only effect, or another doubt; inactive = no such curve, though single readings can be large or run the other way.

SMILES | HCMV inh | HCV inh | Pf growth 48h | Pf growth 96h
Cc1ccc(N2CCN(S(=O)(=O)c3ccc4oc(=O)c5ncn(C)c5c4c3)CC2)c(C)c1 | – | · | · | ·
O=C(CSc1nc(-c2cccs2)cc(C(F)(F)F)n1)NCc1ccccc1 | – | 3.98µM | – | ·
O=C(CSc1nc2ccccc2c(=O)n1CCCN1CCOCC1)Nc1ccc(F)c(Cl)c1 | – | 1.8µM | · | ·
Cc1cccc(NS(=O)(=O)c2cccc(C(=O)NCC(c3ccco3)N3CCCCC3)c2)c1 (centres undefined) | – | ? | ? | 15µM
CCNC(=S)NCc1ccc(OC)c(OC)c1 | – | – | – | 5.2µM
CCCCOC(=O)C1=C(C)NC2=C(C(=O)CCC2)C1c1cc(OC)ccc1OC (centres undefined) | ? | – | · | 13.1µM
Cc1ccc(Cl)cc1NC(=O)c1oc2ccc(S(=O)(=O)N(C)C3CCCCC3)cc2c1C | – | · | · | ·
COc1ccc(CSc2nc3ccccc3c(=O)n2CCCN2CCOCC2)cc1F | – | – | ? | 8.3µM
CCN1C(=O)[C@H]2[C@@H](c3ccc(-c4ccc(C(C)=O)cc4)c(OC)c3)N3CCCC[C@@]3(C(=O)OC)[C@H]2C1=O | – | – | · | ·
COc1cc(NS(=O)(=O)c2ccc(N/C=C(\C#N)c3nc4cc(Cl)ccc4o3)cc2)nc(OC)n1 | -86 | – | – | ·
CC1=C(C(=O)N2CCCCCC2)CC(CC(=O)NC2CCCC2)C(=O)N1Cc1ccc(F)cc1 (centres undefined) | – | · | · | ·
COc1ccc(C(=O)N2CCN(Cc3ccc4c(c3)OCO4)CC2)cc1OC | ? | ? | – | 9.3µM
O=C(Nc1ccccc1C(F)(F)F)c1noc2c1CCCCC2 | – | · | · | ·
CC(Oc1ccc(-c2ccccc2)c(F)c1)c1ccn(S(=O)(=O)c2ccc(Br)cc2)n1 (centres undefined) | – | ? | ? | 10.4µM
Cc1ccc(-c2noc(CCC(=O)NCC3CCCO3)n2)cc1 (centres undefined) | – | – | · | –
CCCCNC(=O)c1cnc2n(c1=O)CCS2 | – | – | – | –
CCN1CCCC1CNC(=O)Cn1cnc2sc(C)c(S(=O)(=O)N3CCC(C)CC3)c2c1=O (centres undefined) | · | ? | – | 6.6µM
COc1cc2c(cc1NC(=O)COC(=O)C1CC(=O)N(Cc3ccco3)C1)oc1ccccc12 (centres undefined) | – | 4.5µM | – | –
CSc1ncnc2c1ncn2CCCNCc1ccc(C)o1 | – | · | · | ·
CCCC[N+]12C3C[C@H](C4[C@H](O)[C@]5(C[C@@H]41)c1ccccc1N(C)[C@@H]35)[C@H](CC)[C@H]2O (some centres undefined) | – | – | 13µM | ?
N#CCCN(C(=O)COC(=O)c1cc(S(=O)(=O)N2CCOCC2)ccc1Cl)c1ccc(F)cc1 | -71 | –[8.37 µM] | – | –
Clc1ccc(-n2ncc3c(N4CCCCCC4)ncnc32)cc1 | -79.4 | – | – | –
COc1ccc(-c2noc(CN(C)Cc3ccccc3)n2)c(OC)c1OC | – | ? | – | 3.7µM
O=C(CSc1nc(C(F)(F)F)cc(=O)[nH]1)N1CCCC1 | – | – | – | –
Cc1cc(C)c(N=Cc2c(O)c3ccccc3oc2=O)c(C)c1 | – | – | 10µM | –
SMILES | HCMV inh | HCV inh | Pf growth 48h | Pf growth 96h
O=c1c2ccccc2nc(/C=C/c2ccc(Br)cc2)n1CCO | – | – | · | ·
CCOC(=O)N1CCC(NCCNC(=O)c2ccccc2Cl)CC1 | – | – | – | ?
O=C(c1ccc([N+](=O)[O-])cc1)N1CCN(c2ccc(Nc3ccccc3)nn2)CC1 | – | · | · | ·
COc1cc(NC(=O)C2CCC(CNc3c(N4CCCCC4)c(=O)c3=O)CC2)cc(OC)c1 (centres undefined) | – | – | 12µM | –
N/C(=N\OCc1ccccc1)c1nonc1N | – | – | – | ?
COc1ccc(Nc2ncnc3c2c(-c2ccccc2)cn3-c2ccc(C)c(Cl)c2)cc1OC | – | · | · | ·
COc1ccc(NS(=O)(=O)c2cccc(C(=O)NCC(c3ccco3)N3CCCCC3)c2)cc1 (centres undefined) | – | – | ? | ?
C=CC(=O)Nc1ccc(Nc2nc(NC3CCC(N(C)C)CC3)nc3c2ncn3C(C)C)cc1 (centres undefined) | · | 1.26µM | · | ·
NC(=O)C1CCN(c2nc(-c3ccccc3[N+](=O)[O-])cs2)CC1 | · | · | – | –
C[C@H](Nc1nc(Br)cnc1N)c1ccccc1 | – | · | · | ·
COc1ccc2oc(C(=O)Nc3nccs3)c(C)c2c1 | – | – | – | –
CCOC(=O)c1cc(-c2ccccc2)n(CC(=O)Nc2ccccc2OCC)c1C | – | · | · | ·
Cn1nnc2c(NCc3ccc(Cl)cc3)ncnc21 | – | · | · | ·
NC1=NC[C@H](Cc2ccc(O)cc2)N1CCC12CC3CC(CC(C3)C1)C2 | -72.5 | – | 2.94µM | 1.85µM
CCOC(=O)c1[nH]c(C)c(C(=O)Nc2ccc(C)c(C)c2)c1C | – | ? | · | 5.86µM
O=C1CC(c2ccco2)CC(O)=C1C=NCCO (centres undefined) | – | – | – | –
O=C(c1ccc(F)cc1)N1CCN(Cc2ccccc2)CC1 | – | – | – | –
O=c1c2ccccc2nc(/C=C/c2ccc([N+](=O)[O-])o2)n1CCCO | -108 | 2.2µM | ? | 2.6µM
O=C(/C=C/c1ccccc1)NCCCNC(=O)/C=C/c1ccccc1 | – | – | ? | 8.28µM
O=C(/C=C/c1ccccc1)NCCSCc1ccccc1 | – | – | ? | –
CCOc1ccc2nc(SCC(=O)Nc3cccc(S(=O)(=O)NC4=NCCCCC4)c3)[nH]c2c1 | – | – | 12µM | ?
Cc1ccc2c(c1)nnn2C1CCN(CC(=O)c2ccc(Cl)cc2)CC1 | – | – | ? | –
COc1cc(OC)c(NC(=O)c2ccc(-n3cnc4cccnc43)cc2)cc1Cl | – | · | · | ·
CCCCP(=O)(O)c1ccccc1 | – | – | – | ?
CCn1c(=O)sc2cc(NS(=O)(=O)c3ccc(F)c(C)c3)ccc21 | – | · | · | ·
SMILES | HCMV inh | HCV inh | Pf growth 48h | Pf growth 96h
O=C(Nc1cccc(Cl)c1)Nc1ccccc1OCc1cc(=O)n2ccccc2n1 | – | · | · | ·
CCn1cc(C(=O)c2ccccc2)c2ccccc21 | – | · | · | ?
Cc1[nH]c2ccccc2c1/C=C/c1nc2ccccc2c(=O)n1-c1cccc([N+](=O)[O-])c1 | -86 | – | 2.1µM | 3.7µM
CS(=O)(=O)N1CCC(Oc2ccccc2C(=O)N2CCCCC2CO)CC1 (centres undefined) | – | – | – | ?
CCOc1ccc(NC(=O)CSc2n[nH]c(N)n2)c([N+](=O)[O-])c1 | – | – | – | –
CNC(=S)N/N=C/c1c(C)c(C(=O)c2ccc(F)cc2)n2ccccc12 | – | – | 8.3µM | 3.3µM
COc1ccc(S(=O)(=O)N2CCN(c3ccccn3)CC2)c(OC)c1 | – | – | – | 4.65µM
Cc1cc(/C=C2/NC(=O)N(Cc3ccccc3F)C2=O)c(C)n1C(C)C | – | ? | ? | 10µM
CCOC(=O)N1CCC(NC(=O)c2ccc(CO)c(C(=O)NC3CCN(C(=O)OCC)CC3)c2)CC1 | – | – | ? | ?
CCN(C(=O)c1cc(S(=O)(=O)N2CCOCC2)cn1C)c1cccc(C)c1 | ? | – | – | ?
CC(C)c1ccc(C(=O)CC2(O)C(=O)N(CN3CCOCC3)c3ccccc32)cc1 (centres undefined) | – | – | – | 12µM

Screening results (PubChem)
